Assay results as given in PubChem BioAssay.
Where “and” joins values, the source holds several entries; their conditions need not be identical. Equal values may be shown once. Results filed as inconclusive are left out. Calls of active or inactive are those of the source.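 Rule for the calls, unless noted: active = normalized viability below 100% at a tested concentration; inactive = the rest.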

How the values were obtained:
[1] = growth inhibition of DIPG glioma cells, dose response, cell-based, SU-DIPG-XIII, MIPE4.0, CellTiter-Glo, qHTS (AID 1347061; cut-off not given, nearly all actives have AC50 up to about 37 µM;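 note: cells exposed to compound for 48 hours before readout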); settings: SU-DIPG-XIII viability, CellTiter-Glo ATP luminescence
[2] = growth inhibition of DIPG glioma cells, dose response, cell-based, JHH-DIPG-1, MIPE4.0, CellTiter-Glo, qHTS (AID 1347062; cut-off not given, nearly all actives have AC50 up to about 27 µM;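 for AC50: cells exposed to compound for two days before readout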); settings: JHH-DIPG-1 viability, CellTiter-Glo ATP luminescence
[3] = viability loss in pontine glioma line – cell-based, SU-DIPG-XXV, MIPE5.0, CellTiter-Glo, qHTS, dose response (AID 1347065; cut-off not given, nearly all actives have AC50 up to about 26 µM;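 note: cells exposed to compound for 48 hours before ATP readout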); settings: CellTiter-Glo ATP luminescence
[4] = SU-DIPG-VI glioma cell viability, MIPE4.0 library, CellTiter-Glo luminescence, qHTS (AID 1347066; cut-off not given, nearly all actives have AC50 up to about 30 µM;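 note: cells exposed to compound for 48 hours before readout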); settings: CellTiter-Glo ATP luminescence
[5] = JHH-DIPG-1 glioma cell viability, MIPE5.0 library, CellTiter-Glo luminescence, qHTS (AID 1347067; cut-off not given, nearly all actives have AC50 up to about 26 µM;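 note: cells exposed to compound for 48 hours before readout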); settings: JHH-DIPG-1 glioma viability, CellTiter-Glo ATP luminescence
[6] = sensitizers of A549 cells to miR-34 induction, primary screen, imaging, A549 dox-inducible miR-34, nuclei and caspase counts (AID 1347080;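 active = compounds whose cell count with miR-34 switched on is under 0.7 times the count with it off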); settings: A549 miR-34 inducible, Hoechst nuclei count, 48 h
[7] = modifiers of HSF1 nuclear foci, imaging, Selleck Cancer Library (AID 1347162; in the data active = plate-normalised HSF1 focus index below about 0.46); settings: human cells, at 10 µM; SSMD: measured here: HSF1 foci SSMD mean; cell count: measured here: cell number; plate-normalised HSF1 focus index: stronger effect = lower value
[8] = survival rescue of mitochondrial mutant cells in low glucose, primary screen, MELAS cybrids, Rieske KO mouse fibroblasts, CellTiter-Glo (AID 1508586;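 active = mean z-score across replicates of 1.96 or higher in either the MELAS or the Rieske mutant cell line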;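 note: z relative to plate mean and SD of compound and empty wells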)
[9] = ovarian cancer cell viability with rucaparib, profiling panel, oncology-focused library, rucaparib conditional (AID 1508598); settings: patient-derived ovarian cancer cells, CellTiter-Glo viability, 144 h, stronger effect = lower value
[10] = SU-DIPG-XXV glioma cell viability, MIPE5.0 library, qHTS (AID 1347068; cut-off not given, nearly all actives have IC50 up to about 30 µM)
[11] = stronger effect = lower value, cell number ratio, induced over uninduced
[12] = measured here: relative caspase fold change +Dox/-Dox
[13] = measured here: total cells with miR-34 induction, stronger effect = lower value
[14] = measured here: total cells without miR-34 induction
[15] = MELAS cybrid survival, CellTiter-Glo 48 h, stronger effect = higher value
[16] = Rieske KO mouse fibroblast survival, CellTiter-Glo 72 h
[17] = at 0.000305 µM, OCI-C5x cells, with rucaparib 10 µM, 100% = cells with rucaparib alone
[18] = at 0.000305 µM, OCI-C5x cells, without rucaparib
[19] = at 0.000305 µM, OCI-P5x cells, with rucaparib 20 µM, 100% = cells with rucaparib alone
[20] = at 0.000305 µM, OCI-P5x cells, without rucaparib
[21] = at 0.00122 µM, OCI-C5x cells, with rucaparib 10 µM, 100% = cells with rucaparib alone
[22] = at 0.00122 µM, OCI-C5x cells, without rucaparib
[23] = at 0.00122 µM, OCI-P5x cells, with rucaparib 20 µM, 100% = cells with rucaparib alone
[24] = at 0.00122 µM, OCI-P5x cells, without rucaparib
[25] = at 0.00488 µM, OCI-C5x cells, with rucaparib 10 µM, 100% = cells with rucaparib alone
[26] = at 0.00488 µM, OCI-C5x cells, without rucaparib
[27] = at 0.00488 µM, OCI-P5x cells, with rucaparib 20 µM, 100% = cells with rucaparib alone
[28] = at 0.00488 µM, OCI-P5x cells, without rucaparib
[29] = at 0.0195 µM, OCI-C5x cells, with rucaparib 10 µM, 100% = cells with rucaparib alone
[30] = at 0.0195 µM, OCI-C5x cells, without rucaparib
[31] = at 0.0195 µM, OCI-P5x cells, with rucaparib 20 µM, 100% = cells with rucaparib alone
[32] = at 0.0195 µM, OCI-P5x cells, without rucaparib
[33] = at 0.0781 µM, OCI-C5x cells, with rucaparib 10 µM, 100% = cells with rucaparib alone
[34] = at 0.0781 µM, OCI-C5x cells, without rucaparib
[35] = at 0.0781 µM, OCI-P5x cells, with rucaparib 20 µM, 100% = cells with rucaparib alone
[36] = at 0.0781 µM, OCI-P5x cells, without rucaparib
[37] = at 0.313 µM, OCI-C5x cells, with rucaparib 10 µM, 100% = cells with rucaparib alone
[38] = at 0.313 µM, OCI-C5x cells, without rucaparib
[39] = at 0.313 µM, OCI-P5x cells, with rucaparib 20 µM, 100% = cells with rucaparib alone
[40] = at 0.313 µM, OCI-P5x cells, without rucaparib
[41] = at 1.25 µM, OCI-C5x cells, with rucaparib 10 µM, 100% = cells with rucaparib alone
[42] = at 1.25 µM, OCI-C5x cells, without rucaparib
[43] = at 1.25 µM, OCI-P5x cells, with rucaparib 20 µM, 100% = cells with rucaparib alone
[44] = at 1.25 µM, OCI-P5x cells, without rucaparib
[45] = at 5 µM, OCI-C5x cells, with rucaparib 10 µM, 100% = cells with rucaparib alone
[46] = at 5 µM, OCI-C5x cells, without rucaparib
[47] = at 5 µM, OCI-P5x cells, with rucaparib 20 µM, 100% = cells with rucaparib alone
[48] = at 5 µM, OCI-P5x cells, without rucaparib

Cc1csc(-c2nnc(Nc3ccc(Oc4ncccc4-c4ccnc(N)n4)cc3)c3ccccc23)c1
1.23: z-score [8, 16]
8.74: SSMD [7]
7110: cell count [7]
3250: cell count [6, 13]
0.556: fold change [6, 12]
inactive: outcome [1] | outcome [2] | outcome [4] | outcome [5] | fold change [6, 11] 1.11 | plate-normalised HSF1 focus index [7] 1.31 | z-score [8, 15] -0.373 | viability [9, 17] 113% | viability [9, 18] 116% | viability [9, 19] 111% | viability [9, 21] 109% | viability [9, 22] 107% | viability [9, 23] 108% | viability [9, 25] 103% | viability [9, 27] 113% | viability [9, 38] 105% | viability [9, 41] 102% | viability [9, 45] 119% | viability [9, 46] 133%
active: AC50 [3] 0.00417 µM | viability [9, 20] 94.9% | viability [9, 24] 98.2% | viability [9, 26] 92.7% | viability [9, 28] 93.3% | viability [9, 29] 78.2% | viability [9, 30] 88.5% | viability [9, 31] 93% | viability [9, 32] 70.3% | viability [9, 33] 82.2% | viability [9, 34] 99.2% | viability [9, 35] 92.9% | viability [9, 36] 66.6% | viability [9, 37] 79.9% | viability [9, 39] 94.9% | viability [9, 40] 67.8% | viability [9, 42] 95.4% | viability [9, 43] 91% | viability [9, 44] 64.7% | viability [9, 47] 58.5% | viability [9, 48] 54.4%
2920: cell count [6, 14]

O=C(O)CC/C=C\CC[C@@H]1[C@@H](N2CCCCC2)[C@@H](O)C[C@@H]1OCc1ccc(-c2ccccc2)cc1
inactive: outcome [1] | outcome [2] | outcome [3] | outcome [4] | outcome [5] | outcome [10]

CCCCCN(CCC12CC3CC(CC(C3)C1)C2)C(=O)NCCCc1ccncc1
inactive: outcome [1] | outcome [2] | outcome [10]
active: AC50 [3] 20.9 µM | AC50 [4] 20.9 µM

Cc1cc(C(C)Nc2ccccc2)c2nc(N3CCOCC3)cc(=O)n2c1 (stereo unspecified)
1.51: z-score [8, 16]
6510: cell count [6, 14]
1.05: fold change [6, 12]
inactive: outcome [1] | outcome [2] | outcome [4] | outcome [5] | outcome [10] | fold change [6, 11] 0.85 | z-score [8, 15] -0.0991
5530: cell count [6, 13]

O=c1c(-c2ccc(O)cc2)coc2cc(OC3O[C@H](CO)[C@@H](O)[C@H](O)[C@H]3O)cc(O)c12 (stereo partly specified)
active: AC50 [1] 20.9 µM
inactive: outcome [2] | outcome [4]

OC[C@H](Cc1ccccc1)Nc1nc(Oc2ccc3c(c2)CCC3)nc2c1ncn2Cc1ccc(-c2ccccc2)cc1
inactive: outcome [1] | outcome [2] | outcome [4] | outcome [10]

Cc1cnc(-c2cnc(NCCNc3ccc(C#N)cn3)nc2-c2ccc(Cl)cc2Cl)[nH]1
0.884: fold change [6, 12]
active: viability [9, 27] 98% | viability [9, 28] 99% | viability [9, 31] 88.1% | viability [9, 36] 99.7% | viability [9, 39] 93.1% | viability [9, 40] 99.5% | viability [9, 43] 93.8% | viability [9, 44] 91.8% | viability [9, 45] 80.9% | viability [9, 47] 58.5% | viability [9, 48] 78%
3740: cell count [6, 14]
inactive: outcome [1] | outcome [2] | outcome [3] | outcome [10] | fold change [6, 11] 0.776 | plate-normalised HSF1 focus index [7] 0.999 | z-score [8, 15] -0.0957 | viability [9, 17] 111% | viability [9, 18] 124% | viability [9, 19] 101% | viability [9, 20] 106% | viability [9, 21] 108% | viability [9, 22] 122% | viability [9, 23] 101% | viability [9, 24] 106% | viability [9, 25] 118% | viability [9, 26] 114% | viability [9, 29] 126% | viability [9, 30] 129% | viability [9, 32] 102% | viability [9, 33] 113% | viability [9, 34] 116% | viability [9, 35] 102% | viability [9, 37] 127% | viability [9, 38] 127% | viability [9, 41] 121% | viability [9, 42] 115% | viability [9, 46] 133%
-0.0886: z-score [8, 16]
7270: cell count [7]
2900: cell count [6, 13]
-0.145: SSMD [7]

CN1CCc2c(n(Cc3ccc(C(=O)NO)cc3)c3ccccc23)C1
inactive: outcome [1]
active: AC50 [2] 23.5 µM | AC50 [3] 18.6 µM

Cc1cccc(Nc2nc(-c3ccncc3)cs2)c1
4820 and 4970: cell count [6, 14]
1.01: z-score [8, 16]
4770 and 4650: cell count [6, 13]
active: AC50 [2] 20.9 µM | AC50 [3] 20.9 µM | viability [9, 19] 88.3% | viability [9, 20] 86.6% | viability [9, 23] 95.8% | viability [9, 24] 93.7% | viability [9, 27] 75.1% | viability [9, 28] 94.9% | viability [9, 32] 89.5% | viability [9, 40] 95.3% | viability [9, 44] 98.4% | viability [9, 47] 82.2%
inactive: outcome [1] | outcome [4] | outcome [10] | fold change [6, 11] 0.988 and 0.935 | z-score [8, 15] -0.247 | viability [9, 17] 109% | viability [9, 18] 111% | viability [9, 21] 108% | viability [9, 22] 108% | viability [9, 25] 114% | viability [9, 26] 106% | viability [9, 29] 112% | viability [9, 30] 112% | viability [9, 31] 110% | viability [9, 33] 107% | viability [9, 34] 108% | viability [9, 35] 102% | viability [9, 36] 101% | viability [9, 37] 115% | viability [9, 38] 106% | viability [9, 39] 104% | viability [9, 41] 129% | viability [9, 42] 115% | viability [9, 43] 101% | viability [9, 45] 157% | viability [9, 46] 136% | viability [9, 48] 110%
0.542 and 0.911: fold change [6, 12]
